# From PubChem BioAssay AID504375 (National Center for Advancing Translational Sciences (NCATS), 2011)
# Screen size: about 1,600 compounds; about 25 (2%) were called active. Where a call stands in place of a potency, no number is given. Inconclusive results (about 7%) are left out. The sample holds actives, similar compounds and a random draw of the others, so the mix is not that of the screen. Calls come from the whole dose curve; as a rule, active = well fitted inhibition curve with a large enough effect; inconclusive = small, poorly fitted or top-dose-only effect, or effect the other way; inactive = no such curve, though single readings can be large or run the other way.
# Molecular target: Runt-related transcription factor 1 (Homo sapiens) + Core-binding factor subunit beta (Homo sapiens) (UniProt Q01196+Q13951)
# Assay: qHTS Assay for Compounds Blocking the Interaction Between CBF-beta and RUNX1 for the Treatment of Acute Myeloid Leukemia: Hit Validation with Orthogonal Assay
# Details: CBFbeta-RUNX1 binding orthogonal assay, biochemical; series mostly up to 41 µM
# In short: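 This is an orthogonal TR-FRET assay. His6-CBF-beta and biotin-RUNX1 (30 nM each) were preincubated with compound for 30 min, then Tb-anti-His antibody (0.44 ng) and streptavidin-XL665 (5 nM) were added. The signal was read after 90 min.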
# Potency is the fitted concentration of half-maximal effect.
# Sequence of Runt-related transcription factor 1 (Homo sapiens) + Core-binding factor subunit beta (Homo sapiens) (Q01196 whole entry, looked up): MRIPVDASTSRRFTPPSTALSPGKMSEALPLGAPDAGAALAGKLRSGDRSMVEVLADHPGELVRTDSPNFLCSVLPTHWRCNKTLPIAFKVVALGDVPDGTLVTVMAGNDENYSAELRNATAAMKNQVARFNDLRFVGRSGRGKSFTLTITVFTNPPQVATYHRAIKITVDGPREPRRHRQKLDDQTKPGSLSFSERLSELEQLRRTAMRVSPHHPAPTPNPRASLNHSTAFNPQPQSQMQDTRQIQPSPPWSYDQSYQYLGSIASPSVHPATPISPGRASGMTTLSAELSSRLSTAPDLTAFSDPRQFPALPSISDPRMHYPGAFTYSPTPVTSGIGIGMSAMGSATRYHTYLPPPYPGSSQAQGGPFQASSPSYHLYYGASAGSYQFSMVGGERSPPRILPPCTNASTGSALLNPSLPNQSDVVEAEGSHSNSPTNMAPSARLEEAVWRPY
# Sequence of Runt-related transcription factor 1 (Homo sapiens) + Core-binding factor subunit beta (Homo sapiens) (Q13951 whole entry, looked up): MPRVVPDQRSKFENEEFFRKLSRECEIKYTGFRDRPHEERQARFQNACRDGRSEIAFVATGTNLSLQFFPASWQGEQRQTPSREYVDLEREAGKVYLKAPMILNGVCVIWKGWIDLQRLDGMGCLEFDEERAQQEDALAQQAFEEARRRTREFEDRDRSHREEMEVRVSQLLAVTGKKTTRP
row,SMILES,Potency
1,COc1cc(/C=C/c2nc3ccc([N+](=O)[O-])cc3s2)ccc1OCC(=O)O,inactive
2,CCN(CC)S(=O)(=O)c1cccc(NC2=NCCCCC2)c1,inactive
3,Cn1ncc2c(c(SCc3ccc(Cl)cc3Cl)nn2C)c1=O,inactive
4,CCOC(=O)C1=C(C)N(CC(C)C)C(=O)/C1=C\c1cccs1,inactive
5,Fc1c(CSC(=S)N2CCOCC2)cccc1CSC(=S)N1CCOCC1,inactive
6,O=S(=O)(c1ccc(F)cc1F)N1CCCN(c2ccc(C(F)(F)F)cn2)CC1,inactive
7,CN1CCN(C(=O)C23CC4CC(C)(CC(C)(C4)C2)C3)CC1,inactive
8,S=c1[nH]nc(-c2cccs2)n1C1CCCCC1,inactive
9,CCc1sc(N)nc1-c1ccccc1,inactive
10,CN(C)C(=S)Nc1ccc(Cl)cc1,inactive
11,c1ccc(-c2ccc(C3=Nn4c(nnc4-c4cccs4)SC3)cc2)cc1,inactive
12,Cc1ccc(-n2ncc(-c3nn[nH]n3)c2N)cc1,inactive
13,O=C(Nc1ccc(Cl)cc1)N1CCCC(Cn2cccc2)C1 (centres undefined),inactive
14,CC(=O)c1sccc1NC(=O)c1ccccc1C(=O)O,inactive
15,CCOC(=O)c1cnc2c(F)ccc(F)c2c1Sc1ccccc1,inactive
16,Cn1nc2c3ccccc3n(Cc3ccc(F)cc3)c2nc1=S,inactive
17,c1ccc(-c2n[nH]c(-c3ccccn3)n2)nc1,inactive
18,C(=C\c1nccc2c1[nH]c1ccccc12)/c1ccccc1,inactive
19,O=C(N/N=C/C(Br)=C/c1ccccc1)C(O)c1ccccc1 (centres undefined),inactive
20,Cc1nc(C)c(-c2ccn(C(=O)NC(C)C)n2)s1,inactive

row,SMILES,Potency
1,Cc1onc(-c2ccccc2)c1C(=O)NC(=S)NNC(=O)c1ccco1,inactive
2,S=c1[nH]nc([C@@H]2C[C@H]2c2ccccc2)n1-c1ccccc1Cl,inactive
3,O=C(O)c1ccccc1C(=O)Nc1ccc(-n2ccc(C(F)(F)F)n2)cc1,inactive
4,O=C(NNC(=S)Nc1ccccc1C(F)(F)F)C1CC1,inactive
5,Cn1ncc(Br)c1N1C(=O)CCC1=O,inactive
6,COCc1cc(=O)n2[nH]c(C(C)(C)C)cc2n1,inactive
7,O=C(CCl)NCCCN(C(=O)C(Cl)Cl)c1ccc([N+](=O)[O-])cc1,inactive
8,CCCNC(=S)Nc1ccccc1,inactive
9,O=C(O)CC(CCc1ccccc1)OC1OC(CO)C(O)C(O)C1O (centres undefined),inactive
10,O=C(O)C1CC(c2ccccc2)=Nc2ccccc2S1 (centres undefined),inactive
11,NS(=O)(=O)c1ccc(Sc2ccccn2)c([N+](=O)[O-])c1,inactive
12,Brc1ccc(C2=Nn3c(Cn4nnc5ccccc54)nnc3SC2)cc1,inactive
13,CC(=O)Nc1ccc(Nc2cc(C(C)C)nc3c(-c4ccccc4)c(C)nn23)cc1,inactive
14,O=C(/C=C/c1cn(CC(O)CN2CCCCC2)c2ccccc12)c1ccccc1 (centres undefined),inactive
15,Cc1c(-c2ccccc2)[n+](=O)c(-c2ccc(Br)cc2)c(C)n1[O-],inactive
16,N[C@H](Cc1ccc(O)c(O)c1)C(=O)O,7.08 µM (active)
17,CSCC[C@H](NC(=O)OC(C)(C)C)C(=O)N/N=C/c1cccc2nccnc12,inactive
18,CC(=O)CCn1cc([N+](=O)[O-])nc1C,inactive
19,COc1ccc(C(=O)COc2ccc(C)cc2NC(C)=O)cc1,inactive
